Measured values as given in PubChem BioAssay AID1159580 (chemical genetic matrix, 2015).
Several values for one entry are separate records, joined by “and”; a condition that tells them apart may be missing. Equal entries are not always repeated. In all, about 5,500 compounds went through this assay and about 2,000 (36%) were called active. Inconclusive results (about 18%) are left out. Rule as the data show it: active = normalized growth mostly below about 0.91 (no sharp cut-off); inconclusive = no clear call, values can overlap the other calls; inactive = mostly above about 0.92. The list shows a part of the results.

Test: chemical genetic growth profiling, strain panel (AID 1159580);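 also: tested at 20 µM; growth read once vehicle control cultures reached saturation at 30 °C; 1 = growth at the plate median or of vehicle wells; lower values mean less growth of the strain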
Conditions: growth OD

Measured: normalized growth

CC1=C(/C=C/C(C)=C/C=C/C(C)=C/C(=O)O)C(C)(C)CCC1
inactive: S. cerevisiae deletion strains, locus YJR075W, strain HOC1, stronger effect = lower value 1.01 | S. cerevisiae deletion strains, locus YKL009W, strain mrt4, stronger effect = lower value 0.992 | S. cerevisiae deletion strains, locus YKL068W, stronger effect = lower value 1.02 | S. cerevisiae deletion strains, locus YKL085W, strain MDH1 (second series), stronger effect = lower value 1.02 | S. cerevisiae deletion strains, locus YKL085W, strain MDH1, stronger effect = lower value 1.02 | S. cerevisiae deletion strains, locus YKL160W, strain elf1, stronger effect = lower value 0.93 | S. cerevisiae deletion strains, locus YKL190W, strain CNB1, stronger effect = lower value 1.01 | S. cerevisiae deletion strains, locus YKR001C, strain vps1, stronger effect = lower value 1.02 | S. cerevisiae deletion strains, locus YKR026C, strain gcn3, stronger effect = lower value 1.01 | S. cerevisiae deletion strains, locus YKR091W, strain srl3, stronger effect = lower value 1.01 | S. cerevisiae deletion strains, locus YLL001W, strain dnm1, stronger effect = lower value 0.963 | S. cerevisiae deletion strains, locus YLL026W, stronger effect = lower value 0.996 | S. cerevisiae deletion strains, locus YLL041C, strain sdh2, stronger effect = lower value 1.02 | S. cerevisiae deletion strains, locus YLR027C, strain aat2, stronger effect = lower value 0.966 | S. cerevisiae deletion strains, locus YLR039C, strain RIC1, stronger effect = lower value 0.945 | S. cerevisiae deletion strains, locus YLR058C, strain SHM2, stronger effect = lower value 1.01 | S. cerevisiae deletion strains, locus YLR102C, strain apc9, stronger effect = lower value 1.04 | S. cerevisiae deletion strains, locus YLR113W, strain HOG1, stronger effect = lower value 0.978 | S. cerevisiae deletion strains, locus YLR221C, strain rsa3, stronger effect = lower value 0.982 | S. cerevisiae deletion strains, locus YLR258W, strain gsy2, stronger effect = lower value 0.972 | S. cerevisiae deletion strains, locus YLR262C, strain YPT6, stronger effect = lower value 0.93 | S. cerevisiae deletion strains, locus YLR268W, strain sec22, stronger effect = lower value 1 | S. cerevisiae deletion strains, locus YLR320W, strain mms22, stronger effect = lower value 0.935 | S. cerevisiae deletion strains, locus YLR330W, strain CHS5, stronger effect = lower value 1.01 | S. cerevisiae deletion strains, locus YLR342W, strain FKS1 (second series), stronger effect = lower value 1.02 | S. cerevisiae deletion strains, locus YLR342W, strain FKS1, stronger effect = lower value 0.922 | S. cerevisiae deletion strains, locus YLR357W, strain rsc2, stronger effect = lower value 0.94 | S. cerevisiae deletion strains, locus YLR370C, strain arc18, stronger effect = lower value 0.989 | S. cerevisiae deletion strains, locus YLR371W, strain rom2, stronger effect = lower value 1.03 | S. cerevisiae deletion strains, locus YLR384C, strain iki3, stronger effect = lower value 0.995 | S. cerevisiae deletion strains, locus YLR418C, strain cdc73, stronger effect = lower value 1.05 | S. cerevisiae deletion strains, locus YML016C, strain PPZ1, stronger effect = lower value 1.01 | S. cerevisiae deletion strains, locus YML032C, strain rad52, stronger effect = lower value 1.03 | S. cerevisiae deletion strains, locus YML120C, strain ndi1, stronger effect = lower value 1.01 | S. cerevisiae deletion strains, locus YML124C, strain tub3, stronger effect = lower value 1.03 | S. cerevisiae deletion strains, locus YMR058W, strain fet3, stronger effect = lower value 0.948 | S. cerevisiae deletion strains, locus YMR078C, strain ctf18, stronger effect = lower value 1.04 | S. cerevisiae deletion strains, locus YMR125W, strain sto1, stronger effect = lower value 1 | S. cerevisiae deletion strains, locus YMR129W, stronger effect = lower value 1 | S. cerevisiae deletion strains, locus YMR205C, strain PFK2, stronger effect = lower value 0.965 | S. cerevisiae deletion strains, locus YMR223W, strain ubp8, stronger effect = lower value 1.02 | S. cerevisiae deletion strains, locus YMR231W, strain pep5, stronger effect = lower value 1.01 | S. cerevisiae deletion strains, locus YMR263W, strain SAP30, stronger effect = lower value 1 and 0.999 | S. cerevisiae deletion strains, locus YMR307W, strain GAS1, stronger effect = lower value 1.02 | S. cerevisiae deletion strains, locus YNL067W, strain RPL9B, stronger effect = lower value 1 | S. cerevisiae deletion strains, locus YNL071W, strain lat1, stronger effect = lower value 0.957 | S. cerevisiae deletion strains, locus YNL128W, strain TEP1, stronger effect = lower value 1.02 | S. cerevisiae deletion strains, locus YNL153C, strain GIM3, stronger effect = lower value 1.01 | S. cerevisiae deletion strains, locus YNL175C, strain NOP13, stronger effect = lower value 1.05 | S. cerevisiae deletion strains, locus YNL183C, strain NPR1, stronger effect = lower value 0.905 | S. cerevisiae deletion strains, locus YNL197C, strain WHI3, stronger effect = lower value 1.04 | S. cerevisiae deletion strains, locus YNL209W, strain ssb2, stronger effect = lower value 0.973 | S. cerevisiae deletion strains, locus YNL224C, strain SQS1, stronger effect = lower value 1.03 | S. cerevisiae deletion strains, locus YNL233W, strain BNI4, stronger effect = lower value 1.01 | S. cerevisiae deletion strains, locus YNL248C, strain rpa49, stronger effect = lower value 0.955 | S. cerevisiae deletion strains, locus YNL250W, strain rad50, stronger effect = lower value 1.03 | S. cerevisiae deletion strains, locus YNL271C, strain bni1, stronger effect = lower value 1.03 | S. cerevisiae deletion strains, locus YNL298W, strain CLA4, stronger effect = lower value 1.03 | S. cerevisiae deletion strains, locus YNL307C, strain MCK1, stronger effect = lower value 1.01 | S. cerevisiae deletion strains, locus YNL322C, strain KRE1 (second series), stronger effect = lower value 0.989 | S. cerevisiae deletion strains, locus YNL322C, strain KRE1, stronger effect = lower value 1.01 and 1 | S. cerevisiae deletion strains, locus YNR049C, strain mso1, stronger effect = lower value 1.01 | S. cerevisiae deletion strains, locus YNR052C, strain pop2, stronger effect = lower value 1.04 | S. cerevisiae deletion strains, locus YOL006C, strain TOP1, stronger effect = lower value 1.04 | S. cerevisiae deletion strains, locus YOL012C, strain htz1 1.82 | S. cerevisiae deletion strains, locus YOL147C, strain pex11, stronger effect = lower value 1.03 | S. cerevisiae deletion strains, locus YOR001W, strain rrp6, stronger effect = lower value 0.978 | S. cerevisiae deletion strains, locus YOR061W, strain CKA2, stronger effect = lower value 1.01 | S. cerevisiae deletion strains, locus YOR069W, strain VPS5, stronger effect = lower value 1.01 | S. cerevisiae deletion strains, locus YOR070C, strain gyp1, stronger effect = lower value 0.975 | S. cerevisiae deletion strains, locus YOR080W, strain dia2, stronger effect = lower value 0.999 | S. cerevisiae deletion strains, locus YOR083W, strain WHI5 (second series), stronger effect = lower value 1.02 | S. cerevisiae deletion strains, locus YOR106W, strain vam3, stronger effect = lower value 0.935 | S. cerevisiae deletion strains, locus YOR136W, strain idh2, stronger effect = lower value 1.04 | S. cerevisiae deletion strains, locus YOR144C, strain elg1, stronger effect = lower value 1.04 | S. cerevisiae deletion strains, locus YOR184W, strain ser1, stronger effect = lower value 1.03 | S. cerevisiae deletion strains, locus YOR231W, strain MKK1, stronger effect = lower value 0.992 | S. cerevisiae deletion strains, locus YOR265W, strain rbl2, stronger effect = lower value 1.01 | S. cerevisiae deletion strains, locus YOR270C, strain vph1, stronger effect = lower value 0.926 | S. cerevisiae deletion strains, locus YOR290C, strain snf2, stronger effect = lower value 0.952 | S. cerevisiae deletion strains, locus YOR316C, strain cot1, stronger effect = lower value 1.02 | S. cerevisiae deletion strains, locus YPL051W, strain arl3, stronger effect = lower value 0.932 | S. cerevisiae deletion strains, locus YPL055C, strain LGE1, stronger effect = lower value 1.01 and 0.999 | S. cerevisiae deletion strains, locus YPL078C, strain atp4, stronger effect = lower value 0.943 | S. cerevisiae deletion strains, locus YPL106C, strain sse1, stronger effect = lower value 0.987 | S. cerevisiae deletion strains, locus YPL240C, strain hsp82, stronger effect = lower value 0.992 | S. cerevisiae deletion strains, locus YPL241C, strain CIN2, stronger effect = lower value 1.01 | S. cerevisiae deletion strains, locus YPL256C, strain CLN2, stronger effect = lower value 1.04 | S. cerevisiae deletion strains, locus YPR119W, strain clb2, stronger effect = lower value 1.03 | S. cerevisiae deletion strains, locus YPR141C, strain kar3, stronger effect = lower value 1.05 | S. cerevisiae deletion strains, locus YPR163C, strain tif3, stronger effect = lower value 1.04 | S. cerevisiae deletion strains, locus YPR167C, strain met16, stronger effect = lower value 1.03 | S. cerevisiae deletion strains, strain wtn01, stronger effect = lower value 1.04 | S. cerevisiae strains, strain wild type, stronger effect = lower value 1
active: S. cerevisiae deletion strains, locus YLR262C, strain YPT6 (second series), stronger effect = lower value 0.827 | S. cerevisiae deletion strains, locus YOR083W, strain WHI5, stronger effect = lower value 0.883
